Reference: PubChem BioAssay (EPA / NIEHS)
Inconclusive results are not listed. Calls of active or inactive are those of the source. Rule for the calls, unless noted: active = hit-call score of the fitted dose curve at least 0.9, where 1 is the maximum; inconclusive = response in the unintended direction; inactive = score below 0.9.

Key:
[1] = ATG_TAL_CIS: Attagene CIS-FACTORIAL HepG2 Assay for human TAL Basal Promoter (AID 2282966; active = hit-call score of the fitted dose curve at least 0.9, where 1 is the maximum; inactive = score below 0.9;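 note: background control endpoint measuring basal TAL promoter reporter mRNA not a specific factor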); details: HepG2 Attagene cis-factorial TAL promoter reporter; actives raise or lower the signal
Outline: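 Fluorescence of labelled reporter cDNA fragments, resolved by capillary electrophoresis, gave the readout. Human HepG2 liver cells carried transiently transfected cis-element reporter units and were treated for 24 hours; activity was fitted bidirectionally against DMSO.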

[2] = ATG_TGFb_CIS: Attagene CIS-FACTORIAL HepG2 Assay for human Transforming Growth Factor (TGF) (AID 2282967; active = hit-call score of the fitted dose curve at least 0.9, where 1 is the maximum; inactive = score below 0.9); details: HepG2 Attagene CIS TGFb reporter, mRNA transcription; actives raise or lower the signal
Outline: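 HepG2 cells transiently transfected with cis-promoter-driven multiple reporter units measure endogenous TF activity; reporter mRNA quantified at 24 h by RT-PCR, FAM labeling, HpaI digestion and capillary electrophoresis. Bidirectional fit vs DMSO.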

[3] = ATG_VDRE_CIS: Attagene CIS-FACTORIAL HepG2 Assay for human Vitamin D Receptor Element (VDRE) (AID 2282968; active = hit-call score of the fitted dose curve at least 0.9, where 1 is the maximum; inactive = score below 0.9); details: HepG2 VDRE cis-reporter transcription, actives raise or lower the signal
Outline: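 In transiently transfected HepG2 liver cells, gain or loss of reporter mRNA after 24 h exposure is scored relative to DMSO, using fluorescence detection by capillary electrophoresis of RT-PCR products.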

[4] = target: Nuclear receptor subfamily 1 group I member 3 (Homo sapiens) (UniProt Q14994); experiment: ATG_CAR_TRANS: Attagene TRANS-FACTORIAL HepG2 Assay for human Constitutive Androstane Receptor (CAR) (AID 2282969); details: HepG2 Attagene TRANS-FACTORIAL CAR reporter;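 note: activators raise reporter mRNA above DMSO so AC50 marks induction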
Outline: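 Readout is reporter mRNA induction, quantified by fluorescent primer extension and capillary electrophoresis after RT-PCR. Cells were HepG2 transiently carrying chimeric NR-Gal4 constructs with GAL4-UAS reporters, treated for 24 h; activity scored upward from DMSO.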

[5] = target: Estrogen receptor (Homo sapiens) (UniProt P03372); experiment: ATG_ERa_TRANS: Attagene TRANS-FACTORIAL HepG2 Assay for human Estrogen Receptor alpha (ERa) (AID 2282970); details: HepG2 Attagene TRANS ERa GAL4 reporter, mRNA
Outline: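 Human liver HepG2, transient transfection of multiple GAL4-UAS reporter units; TRANS format (exogenous NR-Gal4 chimera). 24 h dosing. Readout: reporter mRNA, RT-PCR, 6-FAM primer extension, HpaI digest, capillary electrophoresis. Positive direction vs DMSO.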

[6] = target: X-box-binding protein 1 (Homo sapiens) (UniProt P17861); experiment: ATG_Xbp1_CIS: Attagene CIS-FACTORIAL HepG2 Assay for human X-box Binding Protein 1 (XBP1) (AID 2282972; active = hit-call score of the fitted dose curve at least 0.9, where 1 is the maximum; inactive = score below 0.9); details: HepG2 XBP1 cis-element reporter, Attagene multiplex; actives raise or lower the signal
Outline: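 HepG2 cells transiently transfected with cis-regulated multiple reporter transcription units; endogenous transcription factor activity measured 24 hours after chemical dosing. Reporter mRNA quantified by RT-PCR, 6-FAM primer extension, HpaI digestion and capillary electrophoresis; bidirectional fitting versus DMSO.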

[7] = ATG_M_19_TRANS: Attagene TRANS-FACTORIAL HepG2 Assay for M19 Transcription Factor (Internal Marker) (AID 2282974); details: HepG2 Attagene TRANS-FACTORIAL M19 internal marker reporter
Outline: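 HepG2 transiently transfected with GAL4-UAS multiplex reporter constructs, exposed 24 h; reporter RNA quantified by RT-PCR, 6-FAM labeling, HpaI digestion and capillary electrophoresis; internal background marker fitted upward versus DMSO.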

[8] = ATG_Hpa5_TRANS: Attagene TRANS-FACTORIAL HepG2 Assay for human GAL4-Hpa5 Hepatocyte Transcription Factor Basal Promoter (AID 2282975); details: HepG2 Attagene GAL4-Hpa5 transcription reporter;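 note: hits are increases in reporter mRNA over DMSO baseline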
Outline: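 Basal-promoter GAL4 background control within the HepG2 trans-factorial panel of transiently transfected reporter units. Reporter mRNA is measured 24 h after dosing by RT-PCR and capillary electrophoresis, fitted for gain of signal versus DMSO.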

[9] = target: Steroid hormone receptor ERR1 (Homo sapiens) (UniProt P11474); experiment: ATG_ERRa_TRANS: Attagene TRANS-FACTORIAL HepG2 Assay for human Estrogen-Related Receptor alpha (ERRa) (AID 2282971); details: HepG2 Attagene TRANS reporter, ERRa transactivation
Outline: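 Reporter transcript induction was quantified by RT-PCR and capillary electrophoresis of FAM-labelled, HpaI-cut products after 24 h treatment of HepG2 cells carrying transiently transfected GAL4-UAS reporter units and an exogenous ERRa-Gal4 fusion; activity scored as increase over DMSO.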

Sequence of Estrogen receptor (Homo sapiens) (P03372 whole entry, looked up, the tested form may be a part): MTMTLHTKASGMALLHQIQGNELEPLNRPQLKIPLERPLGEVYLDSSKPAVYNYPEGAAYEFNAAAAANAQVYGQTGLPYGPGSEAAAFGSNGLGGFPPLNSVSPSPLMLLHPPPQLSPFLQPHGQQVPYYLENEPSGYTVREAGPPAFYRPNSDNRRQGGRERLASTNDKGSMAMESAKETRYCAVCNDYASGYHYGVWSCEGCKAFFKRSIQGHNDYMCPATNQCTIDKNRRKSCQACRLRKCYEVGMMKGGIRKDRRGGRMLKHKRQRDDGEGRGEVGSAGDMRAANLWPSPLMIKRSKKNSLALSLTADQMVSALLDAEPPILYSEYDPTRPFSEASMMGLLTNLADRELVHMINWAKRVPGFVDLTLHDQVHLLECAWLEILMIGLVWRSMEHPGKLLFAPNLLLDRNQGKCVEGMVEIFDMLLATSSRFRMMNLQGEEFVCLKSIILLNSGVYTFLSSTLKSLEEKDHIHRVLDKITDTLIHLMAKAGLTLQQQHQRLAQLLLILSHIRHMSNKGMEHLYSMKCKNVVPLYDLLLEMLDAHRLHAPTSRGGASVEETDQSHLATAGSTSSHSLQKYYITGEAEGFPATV
Sequence of Steroid hormone receptor ERR1 (Homo sapiens) (P11474 whole entry, looked up, the tested form may be a part): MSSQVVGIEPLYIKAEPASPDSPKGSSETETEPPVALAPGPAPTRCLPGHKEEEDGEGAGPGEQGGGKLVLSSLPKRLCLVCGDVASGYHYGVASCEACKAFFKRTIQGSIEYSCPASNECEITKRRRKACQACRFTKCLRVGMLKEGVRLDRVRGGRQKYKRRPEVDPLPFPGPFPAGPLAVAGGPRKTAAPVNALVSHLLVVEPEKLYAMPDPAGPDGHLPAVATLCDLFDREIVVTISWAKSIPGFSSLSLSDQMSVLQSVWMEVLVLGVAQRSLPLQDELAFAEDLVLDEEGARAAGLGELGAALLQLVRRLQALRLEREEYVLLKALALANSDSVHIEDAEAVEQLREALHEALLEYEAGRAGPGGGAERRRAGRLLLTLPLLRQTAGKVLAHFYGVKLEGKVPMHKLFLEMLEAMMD
Sequence of Nuclear receptor subfamily 1 group I member 3 (Homo sapiens) (Q14994 whole entry, looked up, the tested form may be a part): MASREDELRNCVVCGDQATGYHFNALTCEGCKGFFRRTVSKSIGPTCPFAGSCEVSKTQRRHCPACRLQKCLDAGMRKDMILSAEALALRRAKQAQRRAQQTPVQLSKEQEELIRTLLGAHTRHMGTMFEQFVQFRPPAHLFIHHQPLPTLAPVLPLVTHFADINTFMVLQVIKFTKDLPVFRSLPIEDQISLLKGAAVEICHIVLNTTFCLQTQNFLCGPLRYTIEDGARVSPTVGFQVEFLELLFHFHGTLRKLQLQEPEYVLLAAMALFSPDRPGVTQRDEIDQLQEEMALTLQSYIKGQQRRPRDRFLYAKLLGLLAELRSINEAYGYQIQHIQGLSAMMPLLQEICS
Sequence of X-box-binding protein 1 (Homo sapiens) (P17861 whole entry, looked up): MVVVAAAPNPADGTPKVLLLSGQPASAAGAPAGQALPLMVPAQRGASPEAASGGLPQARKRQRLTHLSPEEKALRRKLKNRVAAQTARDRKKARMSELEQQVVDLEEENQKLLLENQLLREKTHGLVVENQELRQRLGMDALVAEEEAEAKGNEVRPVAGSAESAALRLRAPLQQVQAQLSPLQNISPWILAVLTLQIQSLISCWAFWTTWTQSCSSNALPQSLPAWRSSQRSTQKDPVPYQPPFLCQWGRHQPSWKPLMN

Row | SMILES | outcome [1] | outcome [2] | outcome [3] | outcome [4] | outcome [5] | outcome [6] | outcome [7] | outcome [8] | AC50 [3] | AC50 [5] | outcome [9] | AC50 [2] | AC50 [6]
1 | O=c1n(Cl)c(=O)n(Cl)c(=O)n1Cl | inactive | inactive | inactive | inactive | inactive | inactive | inactive | inactive |  |  |  |  | 
2 | CSC(=O)c1c(C(F)F)nc(C(F)(F)F)c(C(=O)SC)c1CC(C)C | inactive | inactive |  | inactive |  | inactive | inactive | inactive | 0.789 µM (active) | 8.26 µM (active) |  |  | 
3 | COCC(=O)N(c1c(C)cccc1C)C(C)C(=O)OC (stereo not drawn) | inactive | inactive | inactive | inactive | inactive | inactive | inactive | inactive |  |  | inactive |  | 
4 | CC1(C)CON(Cc2ccccc2Cl)C1=O | inactive | inactive |  | inactive |  | inactive | inactive | inactive | 13.2 µM (active) | 66.7 µM (active) |  |  | 
5 | CC1(C)C(C=C(Cl)Cl)C1C(=O)OC(C#N)c1cccc(Oc2ccccc2)c1 (stereo not drawn) | inactive | inactive |  | inactive |  | inactive | inactive | inactive | 4.91 µM (active) | 19.7 µM (active) |  |  | 
6 | CCCC(=NOCC)C1=C(O)CC(CC(C)SCC)CC1=O (stereo not drawn) | inactive | inactive | inactive | inactive | inactive | inactive | inactive | inactive |  |  |  |  | 
7 | CC(C)C1(C)N=C(c2ncccc2C(=O)O)NC1=O (stereo not drawn) | inactive | inactive | inactive | inactive | inactive | inactive | inactive | inactive |  |  |  |  | 
8 | CN/C(=N\[N+](=O)[O-])NCc1cnc(Cl)s1 | inactive | inactive | inactive | inactive | inactive | inactive |  |  |  |  |  |  | 
9 | COc1cc(OC)nc(NC(=O)NS(=O)(=O)c2ncccc2OCC(F)(F)F)n1 | inactive | inactive | inactive | inactive | inactive | inactive | inactive | inactive |  |  |  |  | 
10 | CC(C)=CC1C(C(=O)OCc2coc(Cc3ccccc3)c2)C1(C)C (stereo not drawn) | inactive | inactive |  | inactive |  | inactive | inactive | inactive | 14.5 µM (active) | 19.6 µM (active) |  |  | 
11 | CC1(C)CCC(=Cc2ccc(Cl)cc2)C1(O)Cn1cncn1 (stereo not drawn) | inactive | inactive |  | inactive | inactive | inactive | inactive |  | 8.04 µM (active) |  |  |  | 
12 | CC(C)(C)C(=O)C(Oc1ccc(Cl)cc1)n1cncn1 (stereo not drawn) | inactive | inactive |  | inactive |  | inactive | inactive | inactive | 34.4 µM (active) | 18.5 µM (active) |  |  | 
13 | CCSC(=O)N1CCCCCC1 | inactive | inactive | inactive | inactive | inactive | inactive | inactive | inactive |  |  | inactive |  | 
14 | CCCN(CC)CC1COC2(CCC(C(C)(C)C)CC2)O1 (stereo not drawn) | inactive |  |  | inactive | inactive |  | inactive | inactive | 9.19 µM (active) |  |  | 19.9 µM (active) | 25.3 µM (active)
15 | CCC(C)n1c(=O)[nH]c(C)c(Br)c1=O (stereo not drawn) | inactive | inactive | inactive | inactive | inactive | inactive | inactive |  |  |  | inactive |  | 
16 | CCCCC(O)(Cn1cncn1)c1ccc(Cl)cc1Cl (stereo not drawn) | inactive | inactive |  | inactive |  | inactive |  |  | 23.6 µM (active) | 16.9 µM (active) |  |  | 
17 | Cc1c(COC(=O)[C@@H]2[C@H](/C=C(\Cl)C(F)(F)F)C2(C)C)cccc1-c1ccccc1 | inactive | inactive |  | inactive |  | inactive | inactive | inactive | 12.6 µM (active) | 14.9 µM (active) |  |  | 
